{"source": "the supplement of paper PMC7801607"}
{"test_system": "Plasmodium berghei ANKA liver stage in HepG2-A16-CD81", "experiment": "% inhibition of liver stage parasite viability (luciferase); higher = more inhibition", "conditions": "5 µM; 48 h", "protocol": "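Single-concentration screen of the MMV Pandemic Response Box. P. falciparum NF54 asexual blood stages: pLDH assay, 72 h at 37 °C, 2 and 20 µM, n=2. Stage IV/V gametocytes (NF54): luciferase reporter (NF54-Pfs16-GFP-Luc, 48 h), ATP bioluminescence (24 h) and PrestoBlue (48 h) at 1 and 5 µM, n=1. P. berghei liver stage (luciferase in HepG2-A16-CD81, 48 h post infection) at 5 µM, n=4. All normalised to DMSO and kill controls as % inhibition.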", "units": {"% inhibition of liver stage parasite viability": "%"}}
{"molecule": "Nc1c(C(=O)NCc2ccco2)c2nc3ccccc3nc2n1CCN1CCCCC1", "% inhibition of liver stage parasite viability": 28.4}
{"molecule": "COc1cc(C(C)(C)CCCC(C)C)cc(OC)c1OC", "% inhibition of liver stage parasite viability": 21}
{"molecule": "O=C(NC12CC3CC(CC(C3)C1)C2)c1cc2ccccc2[nH]1", "% inhibition of liver stage parasite viability": 11.7}
{"molecule": "COc1ccccc1CN[C@H]1C2CCN(CC2)[C@H]1C(c1ccccc1)c1ccccc1", "% inhibition of liver stage parasite viability": 17.8}
{"molecule": "C[C@@]1(O)[C@H](O)[C@@H](CO)O[C@H]1n1ccc2c(N)ncnc21", "% inhibition of liver stage parasite viability": 12.7}
{"molecule": "CCCCc1ccc(C(=O)O)nc1", "% inhibition of liver stage parasite viability": 19.3}
{"molecule": "C[N+]1(C)CCCC(OC(=O)C(O)(c2ccccc2)c2ccccc2)C1", "note": "(stereo not drawn)", "% inhibition of liver stage parasite viability": 34}
{"molecule": "C[C@H]1CC[C@]2(NC1)O[C@H]1C[C@H]3[C@@H]4CC[C@H]5C[C@@H](O)CC[C@]5(C)[C@H]4CC[C@]3(C)[C@H]1[C@@H]2C", "% inhibition of liver stage parasite viability": 32}
{"molecule": "NC1(C(=O)O)CCP(=O)(O)CC1", "note": "(stereo not drawn)", "% inhibition of liver stage parasite viability": 19.9}
{"molecule": "CCN1CCN(Cc2nc3ccc([N+](=O)[O-])cc3c(=O)n2-c2ccccc2F)CC1", "% inhibition of liver stage parasite viability": 14.3}
{"molecule": "COC(=O)Nc1nc2ccccc2[nH]1", "% inhibition of liver stage parasite viability": 30.8}
{"molecule": "CC(C)Oc1cccc(NC(=O)c2ccccc2C(F)(F)F)c1", "% inhibition of liver stage parasite viability": 23.7}
{"molecule": "CN1C(=O)C(c2ccccc2)C(=O)N(c2ccccc2)c2cc(C(F)(F)F)ccc21", "note": "(stereo not drawn)", "% inhibition of liver stage parasite viability": 7.89}
